The text below walks through data of PubChem BioAssay (EPA / NIEHS).

SMILES strings stand for the structures. Calls of active or inactive are those of the source. The calls were made as follows: active = hit-call score of the fitted dose curve at least 0.9, where 1 is the maximum; inactive = score below 0.9.

A short description of the test: BSK_BE3C_SRB: Viability Assessment in the BioMAP Diversity Plus: BE3C Assay (AID 2283028).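 As to AC50: fitted both ways so AC50 may mark signal gain or loss versus DMSO.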 As to conditions: primary human bronchial epithelial cells. The method, then: BSK_BE3C is a cell-based, multiplexed-readout assay that uses bronchial epithelial cell, a human lung primary cell, with measurements taken at 24 hours after chemical dosing in a 96-well plate.BSK_BE3C_SRB is an assay component measured in the BSK_BE3C assay. It measures 0.1% sulforhodamine related to cell death using Sulforhodamine staining technology.Data from the assay component BSK_BE3C_SRB was analyzed into 1 assay endpoint. This assay endpoint, BSK_BE3C_SRB, was analyzed with bidirectional fitting relative to DMSO as the negative control and baseline of activity. Using a type of viability reporter, gain or loss-of-signal activity can be used to understand changes in the signaling. Furthermore, this assay endpoint can be referred to as a primary readout, because this assay has produced multiple assay endpoints where this one serves a signaling function. To generalize the intended target to other relatable targets, this assay endpoint is annotated to the cell morphology intended target family, where the subfamily is cell conformation.
The levels of cell surface (or secreted, indicated by the prefix "s") biomarker endpoints were measured by ELISA. Overt cytotoxicity to cells in confluent adherent cultures (all systems other than the BT system) was assessed by measuring total protein levels using sulforhodamine B (SRB) staining in parallel cultures at the time of biomarker measurements, indicated as SRB endpoints. For proliferation assays for adherent cell types, individual cell types are cultured at sub-confluence and relative cell numbers quantified by SRB staining at time points optimized for each system (48 h: 3C and CASM3C systems; 72 h: BT and HDF3CGF systems; 96 h: SAg system). SRB was performed by staining cells with 0.1% SRB after fixation with 10% TCA and reading wells at 560 nm.Viability and proliferation of PBMC (T cells) was quantified by Alamar Blue reduction for the SAg and BT systems. For PBMC viability (referred to as PBMC Cytotoxicity within the assay endpoint names), cells were plated (75,000/well in a 96-well plate) and then chemical samples added for 1 h before addition of activators, SEB and TSST-1 (20 ng/mL final concentration each). Cells were incubated for 90 h. Then, Alamar Blue (20 uL/well) (Invitrogen, Cat DAL1100) was added for 6 h, and the plates were read with a fluorescence microplate reader at 546/580 nm (excitation/emission). For PBMC proliferation, cells were plated and activated as above but incubated for only 16 h prior to addition of Alamar Blue. Plates were read after 6 h.
For the compound `CC12CC1(C)C(=O)N(c1cc(Cl)cc(Cl)c1)C2=O` (stereo not given), the result was inactive.

Turning to `C(=NC1CCCCC1)=NC1CCCCC1`, the half-maximal activity concentration (AC50) is 33.4 µM (active).

On to `COc1cc(-c2ccc(N)c(OC)c2)ccc1N`, for which the result was inactive.

Turning to `O=Cc1cccc(Oc2ccccc2)c1`, the outcome was inactive.

As for `CCOP(=S)(OCC)Oc1nc(Cl)c(Cl)cc1Cl`, the result was inactive.

Consider `Oc1cccc2cccnc12`, for which the AC50 is 4.3 µM (active).

As for `CCC(=O)C(CC(C)N(C)C)(c1ccccc1)c1ccccc1` (stereo not given), the result was inactive.

For `CCC(C)(C)c1ccc(O)c(C(C)(C)CC)c1`, the half-maximal activity concentration (AC50) was 28.8 µM (active).

Turning to `CCCCC(CC)CO[N+](=O)[O-]` (stereo not given), the outcome was inactive.

On to `O=c1[nH]c(=O)[nH]c(=O)[nH]1`, for which the outcome was inactive.

In the case of `CC(C)(c1ccccc1)c1ccc(O)c(C(C)(C)c2ccccc2)c1`, the AC50 is 25.6 µM (active).

`Nc1ncc([N+](=O)[O-])s1`: the result was inactive.

For the compound `CC(C)(C)CC(C)(C)c1ccc(O)cc1`, the AC50 was 13.3 µM (active).

On to `CCOP(=S)(OCC)SCSP(=S)(OCC)OCC`, for which the result was inactive.

For `ClCC(Cl)CCl`, the result was inactive.

Take `CCOP(=S)(OCC)SCCS(=O)(=O)CC`: the outcome was inactive.

Regarding `COC[C@H](C)N(C(=O)CCl)c1c(C)csc1C`, the outcome was inactive.

For `COC(=O)Cc1ccccc1`, the result was inactive.

With `O=C1C2(Cl)C3(Cl)C4(Cl)C(Cl)(Cl)C5(Cl)C3(Cl)C1(Cl)C5(Cl)C24Cl` (stereo not given), the AC50 was 5.75 µM (active).

As for `NC(=S)Nc1ccccc1`, the result was inactive.

In the case of `ClC(Cl)=C(Cl)C(Cl)=C(Cl)Cl`, the AC50 was 31.2 µM (active).

For the compound `NC(=O)O`, the outcome was inactive.

Turning to `CC(=O)OC(c1ccccc1)C(Cl)(Cl)Cl` (stereo not given), the result was inactive.

Turning to `COP(=S)(OC)Oc1cc(Cl)c(Cl)cc1Cl`, the outcome was inactive.

Take `CCN1CCC2(CC1)COc1cc3c(cc12)N(C(=O)c1ccc(-c2ccc(-c4nnc(C)o4)cc2C)cc1)CC3`: the AC50 is 12.9 µM (active).

In the case of `CN(C)N=O`, the outcome was inactive.

Take `O=[N+]([O-])c1ccc(O)c([N+](=O)[O-])c1`: the outcome was inactive.

As for `CCSC(C)CC1CC(=O)C(C(CC)=NOC/C=C/Cl)=C(O)C1` (stereo not given), the result was inactive.

As to `C=CC(=O)OCCCCCC(C)C`, the outcome was inactive.

`O=C(O)C(Cl)(Cl)Cl`: the result was inactive.

Turning to `Oc1ccc(-c2ccccc2)cc1`, the result was inactive.

`BrCCBr`: the outcome was inactive.

Regarding `CCCCCCCCc1ccc(O)cc1`, the AC50 is 34.9 µM (active).

Take `Nc1ccc(-c2ccc(N)c(Cl)c2)cc1Cl`: the result was inactive.

For `COP(=S)(OC)Oc1ccc(S(=O)(=O)N(C)C)cc1`, the outcome was inactive.

With `CC(C)(OO)c1ccccc1`, the result was inactive.

With `OCc1ccco1`, the outcome was inactive.

On to `COC(=O)c1sccc1S(=O)(=O)NC(=O)Nc1nc(C)nc(OC)n1`, for which the outcome was inactive.

As for `O=C(OC1CCCCC1)c1ccccc1C(=O)OC1CCCCC1`, the result was inactive.

As for `Nc1cccc2ccccc12`, the outcome was inactive.

Usually AC50 stands for the midpoint of the concentration-response curve, whichever way the signal moves.
